As usually defined, the inhibition is the change of the read-out against control, counted positive when it falls.

Screen size: about 5,600 compounds; about 150 (2.7%) showed an effect of 50% or more. Shown is part of a subset that was picked to be rich in strong results.

For experiment [1], the target named is T1, Protein deacetylase HDAC6 (Homo sapiens) (UniProt Q9UBN7).
T1 sequence (whole entry): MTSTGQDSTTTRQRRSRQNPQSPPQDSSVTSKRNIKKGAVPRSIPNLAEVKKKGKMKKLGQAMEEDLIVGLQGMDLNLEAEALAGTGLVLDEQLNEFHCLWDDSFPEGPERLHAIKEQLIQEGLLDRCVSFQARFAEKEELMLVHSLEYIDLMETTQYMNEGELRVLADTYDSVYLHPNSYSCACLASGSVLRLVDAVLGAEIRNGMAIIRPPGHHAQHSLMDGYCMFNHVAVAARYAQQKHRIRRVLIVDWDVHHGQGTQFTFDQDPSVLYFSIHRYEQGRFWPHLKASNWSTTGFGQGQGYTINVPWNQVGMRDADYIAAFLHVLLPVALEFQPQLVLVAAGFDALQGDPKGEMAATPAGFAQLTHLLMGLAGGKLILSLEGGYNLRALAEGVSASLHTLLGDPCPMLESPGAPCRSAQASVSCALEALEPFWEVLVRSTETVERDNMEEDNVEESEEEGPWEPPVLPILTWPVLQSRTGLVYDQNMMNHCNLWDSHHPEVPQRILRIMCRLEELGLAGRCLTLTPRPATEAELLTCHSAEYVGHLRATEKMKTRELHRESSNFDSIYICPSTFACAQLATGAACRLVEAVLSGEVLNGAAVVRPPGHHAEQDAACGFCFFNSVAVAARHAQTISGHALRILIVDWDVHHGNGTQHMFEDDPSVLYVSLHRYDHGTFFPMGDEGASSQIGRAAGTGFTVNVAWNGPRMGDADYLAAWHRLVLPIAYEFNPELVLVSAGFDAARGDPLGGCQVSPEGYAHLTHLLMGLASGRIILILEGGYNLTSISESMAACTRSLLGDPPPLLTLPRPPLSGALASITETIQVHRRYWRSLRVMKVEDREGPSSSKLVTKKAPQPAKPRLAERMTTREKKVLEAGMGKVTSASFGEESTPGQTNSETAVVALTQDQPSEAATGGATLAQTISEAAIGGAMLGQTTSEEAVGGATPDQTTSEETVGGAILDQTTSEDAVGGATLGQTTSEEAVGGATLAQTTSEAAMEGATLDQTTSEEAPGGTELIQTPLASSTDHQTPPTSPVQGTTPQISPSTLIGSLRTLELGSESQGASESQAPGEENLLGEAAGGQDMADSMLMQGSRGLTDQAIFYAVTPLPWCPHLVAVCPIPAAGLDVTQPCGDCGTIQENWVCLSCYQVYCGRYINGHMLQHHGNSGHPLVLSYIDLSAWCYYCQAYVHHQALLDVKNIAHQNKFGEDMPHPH
To be noted: at 10 µM.

The target of experiment [2] is Protein deacetylase HDAC6 (Homo sapiens) (UniProt Q9UBN7). To be noted: at 10 µM. The source holds these as a separate data set.

As to `COc1ccc(C(=O)c2ccc(C)cc2)c(O)c1`, the inhibition in experiment [1] is 5.59%.

Regarding `N=C(N)NCCSSCCNC(=N)N`, the inhibition in experiment [1] was -3.98%.

On to `O=C(Nc1ccc(C(=O)O)c(O)c1)c1ccccc1`, for which the inhibition in experiment [1] was 95.5%.

On to `C1Cc2[nH]nc(-c3nn[nH]n3)c2C1`, for which the inhibition in experiment [1] was -4.01%.

Turning to `COC(=O)CC1CC(c2ccc(O)cc2)=NO1` (stereo unspecified), the inhibition in experiment [1] came out at 68.8%.

Regarding `CCOC(=O)[C@@]1(CCCCCCOc2ccc(Cl)cc2)CO1`, the inhibition in experiment [1] stood at -2.98%.

As for `O=C(O)c1ccc(NC(=O)[C@H](Cc2ccc(O)cc2)NC(=O)c2ccccc2)cc1`, the inhibition in experiment [1] is 3.32%.

For SPIRAMYCIN, CHEMBL6195749, in experiment [2], the inhibition is -1.63%.

Take `Cc1cc(N2CCOCC2)ccc1Nc1nc(NC2CCCCC2)c2nc[nH]c2n1`: the inhibition in experiment [1] turned out to be -0.21%.

Regarding `N#C/C(=C\c1ccc(O)c(O)c1)C(=O)NCCCCc1ccccc1`, the inhibition in experiment [1] is 1.74%.

On to `O=c1c(O)c(-c2cc(O)c(O)c(O)c2)oc2cc(O)cc(O)c12`, for which the inhibition in experiment [1] was 6.61%.

In the case of `COc1cc2c(NC3CCN(C4CCCCC4)CC3)nc(N3CCCN(C(C)C)CC3)nc2cc1OCCCN1CCCCC1`, the inhibition in experiment [1] amounted to -8.06%.

For `N#Cc1c(N)nc(SCc2csc(-c3ccc(Cl)cc3)n2)c(C#N)c1-c1ccc(OCCO)cc1`, in experiment [1], the inhibition came out at 2.06%.

As to `COc1cc2c(c(OC)c1OC)-c1c(cc3c(c1OC)OCO3)C[C@@H](C)[C@@H](C)C2`, the inhibition in experiment [1] was -5.94%.

As for `O=C(NCCO)c1cc(C(=O)NCCO)cc(C(=O)NCCO)c1`, the inhibition in experiment [1] was -2.63%.

In the case of `O=C(Nc1cccc2c(=O)cc(-c3nnn[nH]3)oc12)c1ccc(OCCCCc2ccccc2)cc1`, the inhibition in experiment [1] was 2.83%.

As to `Cn1nnc(-c2ccc(-c3ccc(N4C[C@H](CO)OC4=O)cc3F)cn2)n1`, the inhibition in experiment [1] was determined as 86.8%.

In the case of `O=C(Nc1ccc2[nH]ccc2c1)c1ccccc1`, the inhibition in experiment [1] was 49.3%.

On to `O=C(O)c1ccc2c(c1)nc(Nc1cccc(Cl)c1)c1ccncc12`, for which the inhibition in experiment [1] was -4.86%.

For `CCNC(=O)NS(=O)(=O)c1sc(CC(C)C)cc1-c1ccc(Cn2c(-c3ccccc3)nc(OC)c2C=O)cc1`, in experiment [1], the inhibition turned out to be -1.89%.

For `COc1cc2c(NC3CCN(C)CC3)nc(N3CCCN(C)CC3)nc2cc1OCCOCCN(C)C`, the inhibition in experiment [1] is 4.62%.

For `Oc1ccc2c(c1)CC[C@H](c1ccccc1)[C@@H]2c1ccc(OCCN2CCCC2)cc1`, in experiment [1], the inhibition was -2.46%.

For `N[C@H]1C[C@@H]1c1ccc(-c2cccc(O)c2)cc1`, in experiment [1], the inhibition came to 51.4%.

`Cc1ccc(C(=O)C(C)CN2CCCCC2)cc1` (stereo unspecified): the inhibition in experiment [1] is 4.79%.

In the case of `CC1(C)Oc2ccc(C#N)cc2[C@H](N(Cc2ncc[nH]2)c2ccc(Cl)cc2)[C@H]1O`, the inhibition in experiment [1] was determined as 5.57%.

Consider `CCc1c(C(=O)Nc2cc(S(=O)(=O)N(CC)CC)ccc2O)[nH]c(C)c1C(C)=O`, for which the inhibition in experiment [1] is -2.94%.

For `O=C(O)c1cc(-c2ccccc2)nc2ccccc12`, the inhibition in experiment [1] was determined as -1.66%.

For `COC[C@@H](c1ccc(C(F)(F)F)cc1)N1CCN(C2(C)CCN(C(=O)c3c(C)ncnc3C)CC2)C[C@@H]1C`, the inhibition in experiment [1] came out at 6.58%.

`COc1cc(NC(=O)c2ccc(-c3ccc(Cl)cc3)o2)cc(OC)c1`: the inhibition in experiment [1] was 4.45%.

Take `CSc1ccc([C@H]2CN3CCC[C@H]3c3ccccc32)cc1` (racemic): the inhibition in experiment [1] came out at -1.09%.

Take `O=c1c(-c2ccc(O)cc2)coc2cc(O)cc(O)c12`: in experiment [1], the inhibition was 57.9%.

As to `Cc1cccc(N2CC(CO)OC2=O)c1` (stereo unspecified), the inhibition in experiment [1] came to -6.61%.

`CC[C@]1(O)C[C@@H]2CN(CCc3c([nH]c4ccccc34)[C@@](C(=O)OC)(c3cc4c(cc3OC)N(C)[C@H]3[C@@](O)(C(N)=O)[C@H](O)[C@]5(CC)C=CCN6CC[C@]43[C@@H]65)C2)C1`: in experiment [1], the inhibition was -4.06%.

As for `CCCOCCn1c(=O)c(N2CCN(CCO)CC2)nc2cnc(-c3ccc(OC)nc3)cc21`, in experiment [1], the inhibition is 2%.

On to “BIS(MALTOLATO)OXOVANADIUM(IV), CHEMBL286447”, for which the inhibition in experiment [2] is 1.5%.

For the molecule `N=C(N)c1cc2ccc(OC(=O)c3cccs3)cc2s1`, the inhibition in experiment [1] was 98.3%.

`CCCC[C@]1(CC)CS(=O)(=O)c2cc(CNC(CC(=O)O)CC(=O)O)c(OC)cc2[C@@H](c2ccccc2)N1`: the inhibition in experiment [1] was 0.63%.

Consider `CC(=O)c1ccc2c(c1)[C@@H]1C=CC[C@@H]1[C@H](c1cc3c(cc1Br)OCO3)N2`, for which the inhibition in experiment [1] is -3.37%.

On to `O=C(O)c1cc(=O)c2ccccc2o1`, for which the inhibition in experiment [1] was 10.2%.

As to `O=c1cc(-c2ccc(O)cc2)oc2cc(O)cc(O)c12`, the inhibition in experiment [1] was found to be 66.2%.

In the case of `COc1ccccc1N1CCN(CC(O)COc2cc(OC)c(OC)c(OC)c2)CC1` (stereo unspecified), the inhibition in experiment [1] is -4.5%.

Regarding `O=C(c1ccc(/C=C/c2n[nH]c3ccccc23)cc1)N1CCNCC1`, the inhibition in experiment [1] stood at 98%.

For `COc1ccccc1C(=O)Nc1cccc(NC(=O)c2cccc(C)c2)c1`, in experiment [1], the inhibition worked out at 8.47%.

In the case of `CCCCCCCCCCCCCCCC[n+]1ccn(Cc2ccccc2)c1C`, the inhibition in experiment [1] turned out to be -2.57%.

For the molecule `CNC(=O)O[C@H]1COc2ccc(N3CCN(C4COC4)CC3)cc2[C@@H]1NC(=O)c1ccc(F)cc1`, in experiment [1], the inhibition was -3.83%.

In the case of `COc1ccc(-c2nc(N3CCOCC3)c3sc(CN(C)c4ncc(C(=O)NO)cn4)cc3n2)cn1`, in experiment [1], the inhibition was 97.1%.

In the case of `CCOC(=O)c1c(C)n(C)c2ccc(O)cc12`, the inhibition in experiment [1] is 0.03%.

Regarding `COc1ccc(-c2cc(=O)c3c(O)cc(O[C@@H]4O[C@H](CO[C@@H]5O[C@@H](C)[C@H](O)[C@@H](O)[C@H]5O)[C@@H](O)[C@H](O)[C@H]4O)cc3o2)cc1O`, the inhibition in experiment [1] is 8.42%.

On to `COc1cc2nc(C3CC3)nc(N3CCN(c4ccccc4OC)CC3)c2cc1OC`, for which the inhibition in experiment [1] was 0%.

As for `C=C1CC/C=C(\C)CC[C@@H]2[C@@H]1CC2(C)C`, the inhibition in experiment [1] was 2.39%.

Regarding `CN1CCC(NC(=O)c2cc(-c3c(O)cc(O)cc3Oc3ccc([N+](=O)[O-])cc3)on2)CC1`, the inhibition in experiment [1] amounted to -7.8%.

With `Cc1ccc(NC2=CC(=O)c3sc(C)nc3C2=O)cc1`, the inhibition in experiment [1] stood at 58.6%.

For the molecule `O=c1c(O[C@@H]2O[C@H](CO)[C@H](O)[C@H](O)[C@H]2O)c(-c2ccc(O)c(O)c2)oc2cc(O)cc(O)c12`, the inhibition in experiment [1] is 11.7%.

For the molecule `NS(=O)(=O)c1nn2cc(-c3ccccc3)nc2s1`, the inhibition in experiment [1] is 82%.

As for `CC(=O)NC[C@H]1CN(c2ccc(-c3ccc(CNCc4cnn[nH]4)cc3)c(F)c2)C(=O)O1`, the inhibition in experiment [1] is 0.09%.

Regarding `O=c1cc(N2CCN(c3cccc(C(F)(F)F)c3)CC2)[nH]c(=O)n1C1CCCCC1`, the inhibition in experiment [1] was -1.42%.
